Reference: ChEMBL document CHEMBL3988442, “University of Dundee, Small-Polar-MMV Screening Library” (2021)
For some assays here: Results with a measured potency or affinity are listed apart.

Tests used:
Design in all cases: scale not given: direction of the effect not stated beside the values
[1] = molecular target: Protein translocase subunit SecA (Escherichia coli (strain K12)) (UniProt P10408); assay: Assay to Identify E. coli SecA ATPase Inhibitors; assay type: functional; details: 30 µM
[2] = molecular target: T1, Ubiquitin-activating enzyme e1, putative (Leishmania donovani (strain BPK282A1)) (UniProt E9BSI1); assay: Leishmania donovani Ubiquitin Activating Enzyme (LdE1); assay type: functional; details: 30 µM
T1 sequence (whole entry): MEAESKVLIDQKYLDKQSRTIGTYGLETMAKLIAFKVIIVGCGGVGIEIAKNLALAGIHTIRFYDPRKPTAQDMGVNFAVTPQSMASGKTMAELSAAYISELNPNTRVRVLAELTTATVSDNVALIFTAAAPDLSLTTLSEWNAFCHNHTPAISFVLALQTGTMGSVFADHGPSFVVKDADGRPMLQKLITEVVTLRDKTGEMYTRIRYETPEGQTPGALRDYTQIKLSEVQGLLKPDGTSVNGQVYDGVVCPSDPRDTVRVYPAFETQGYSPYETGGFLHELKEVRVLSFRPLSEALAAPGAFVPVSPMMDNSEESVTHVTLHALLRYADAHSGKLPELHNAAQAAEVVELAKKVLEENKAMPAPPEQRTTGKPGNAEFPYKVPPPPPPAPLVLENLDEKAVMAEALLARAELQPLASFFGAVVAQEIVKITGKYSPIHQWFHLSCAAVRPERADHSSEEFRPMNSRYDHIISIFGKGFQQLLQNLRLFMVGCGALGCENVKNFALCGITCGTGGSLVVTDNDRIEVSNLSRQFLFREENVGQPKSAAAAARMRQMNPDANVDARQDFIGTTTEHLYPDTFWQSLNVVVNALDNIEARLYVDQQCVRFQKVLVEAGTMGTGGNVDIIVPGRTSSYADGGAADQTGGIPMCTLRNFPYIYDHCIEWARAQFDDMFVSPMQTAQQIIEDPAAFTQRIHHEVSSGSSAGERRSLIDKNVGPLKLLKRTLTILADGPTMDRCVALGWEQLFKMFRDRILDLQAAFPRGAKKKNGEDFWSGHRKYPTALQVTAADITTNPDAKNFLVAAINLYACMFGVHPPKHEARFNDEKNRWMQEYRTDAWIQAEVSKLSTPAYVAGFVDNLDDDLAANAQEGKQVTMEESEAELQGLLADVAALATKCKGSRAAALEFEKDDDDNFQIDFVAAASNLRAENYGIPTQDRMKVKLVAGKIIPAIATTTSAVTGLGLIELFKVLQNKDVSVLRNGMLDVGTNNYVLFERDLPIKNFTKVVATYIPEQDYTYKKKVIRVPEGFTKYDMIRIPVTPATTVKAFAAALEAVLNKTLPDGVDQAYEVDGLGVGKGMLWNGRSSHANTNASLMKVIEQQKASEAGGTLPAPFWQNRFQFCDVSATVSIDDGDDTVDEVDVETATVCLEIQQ

[3] = molecular target: AMP-activated protein kinase, AMPK (Homo sapiens) (UniProt P54646+O43741+P54619+Q9UGJ0+Q9Y478+Q13131+Q9UGI9); assay: AMP-dependent Kinase enzyme assay. An in vitro enzyme assay that detects ADP turnover that is directly proportional to AMPK activity. This uses naive AMPK that is activated during the assay with MK-8722; assay type: functional; details: 30 µM
[4] = molecular target: Sialic acid-binding Ig-like lectin 9 (Homo sapiens) (UniProt Q9Y336); assay: Hs-Siglec9 ALPHAscreen SOP 20170721; details: 10 µM
Trypanosoma cruzi = assay: Trypanosoma cruzi phosphomannomutase and mannose-1-phosphate guanylyltransferase assay; assay type: functional; details: 10 µM
[5] = molecular target: T2, Arginase-2, mitochondrial (Homo sapiens) (UniProt P78540); assay: in vitro enzyme assay to detect the production of urea directly proportional to the activity of Arginase II; assay type: functional; details: 33.3 µM; further: in the data most compounds retested in dose-response had high values
T2 sequence (whole entry): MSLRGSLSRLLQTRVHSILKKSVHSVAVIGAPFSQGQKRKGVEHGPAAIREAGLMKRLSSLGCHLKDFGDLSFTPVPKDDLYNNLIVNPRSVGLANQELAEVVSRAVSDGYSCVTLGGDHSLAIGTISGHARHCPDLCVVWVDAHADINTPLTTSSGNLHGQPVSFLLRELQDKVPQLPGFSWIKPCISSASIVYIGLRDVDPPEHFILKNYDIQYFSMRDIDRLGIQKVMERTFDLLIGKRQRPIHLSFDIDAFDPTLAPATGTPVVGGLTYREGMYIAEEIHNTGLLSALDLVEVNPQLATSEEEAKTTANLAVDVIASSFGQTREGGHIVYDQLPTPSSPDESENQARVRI

[6] = molecular target: T3, Proteasome subunit beta (Trypanosoma cruzi) (UniProt O96673); assay: Trypanosoma cruzi proteasome chymotrypsin-like activity (TcProtChymo) assay.; further: in the data most compounds retested in dose-response had high values; assay type: functional; details: 9.37 µM
T3 sequence (whole entry): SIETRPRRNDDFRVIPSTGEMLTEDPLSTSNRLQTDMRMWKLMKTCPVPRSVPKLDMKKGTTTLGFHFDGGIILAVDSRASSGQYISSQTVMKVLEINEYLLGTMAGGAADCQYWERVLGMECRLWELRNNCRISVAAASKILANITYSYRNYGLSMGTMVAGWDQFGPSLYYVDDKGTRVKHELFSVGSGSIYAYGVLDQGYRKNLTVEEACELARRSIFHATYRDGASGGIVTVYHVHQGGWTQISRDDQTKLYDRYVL

Homo sapiens = species on record: Homo sapiens; assay: To identify inhibition of the IFN signalling (Jak-Stat) pathway via expression of an eGFP reporter gene under the control of an IFN-stimulated response element (ISRE) containing MxA promoter.; assay type: functional; details: 30 µM
[7] = molecular target: T4, Tyrosyl-tRNA synthetase, putative (Trypanosoma cruzi (strain CL Brener)) (UniProt Q4DSP6); assay: Trypanosoma cruzi tyrosyl tRNA synthetase (TcYRS) _High Tyrosine SOP; assay type: functional; details: 30 µM; further: in the data most compounds retested in dose-response had high values
T4 sequence (whole entry): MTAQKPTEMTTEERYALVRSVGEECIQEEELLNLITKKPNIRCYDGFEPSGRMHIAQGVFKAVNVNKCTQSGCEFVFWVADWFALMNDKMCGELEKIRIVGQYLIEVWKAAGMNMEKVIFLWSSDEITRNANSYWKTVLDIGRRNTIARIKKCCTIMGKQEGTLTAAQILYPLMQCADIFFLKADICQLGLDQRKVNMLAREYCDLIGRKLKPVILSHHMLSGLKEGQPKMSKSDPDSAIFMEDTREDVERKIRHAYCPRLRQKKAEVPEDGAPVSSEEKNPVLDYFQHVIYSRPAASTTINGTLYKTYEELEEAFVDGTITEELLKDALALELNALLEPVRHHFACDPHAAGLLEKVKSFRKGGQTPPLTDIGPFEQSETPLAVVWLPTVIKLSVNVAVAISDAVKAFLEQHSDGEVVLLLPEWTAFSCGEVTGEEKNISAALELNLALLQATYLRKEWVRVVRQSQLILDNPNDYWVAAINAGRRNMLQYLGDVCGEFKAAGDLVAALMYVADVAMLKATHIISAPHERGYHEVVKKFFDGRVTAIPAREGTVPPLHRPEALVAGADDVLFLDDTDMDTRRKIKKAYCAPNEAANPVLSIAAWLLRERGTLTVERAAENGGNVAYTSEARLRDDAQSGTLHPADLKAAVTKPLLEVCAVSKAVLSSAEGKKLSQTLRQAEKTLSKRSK

[8] = molecular target: T4, Tyrosyl-tRNA synthetase, putative (Trypanosoma cruzi (strain CL Brener)); assay: Trypanosoma cruzi tyrosyl tRNA synthetase (TcYRS) SOP; assay type: functional; details: 30 µM
[9] = molecular target: Chromo domain-containing protein 1 (Saccharomyces cerevisiae (strain ATCC 204508 / S288c) (Baker's yeast)) (UniProt P32657); assay: ScCHD-1 Enzyme Inhibition Assay; assay type: functional; details: 30 µM; further: in the data most compounds retested in dose-response had high values
Chain of Chromo domain-containing protein 1 (Saccharomyces cerevisiae (strain ATCC 204508 / S288c) (Baker's yeast)) (P32657 whole entry, the tested form may be a part): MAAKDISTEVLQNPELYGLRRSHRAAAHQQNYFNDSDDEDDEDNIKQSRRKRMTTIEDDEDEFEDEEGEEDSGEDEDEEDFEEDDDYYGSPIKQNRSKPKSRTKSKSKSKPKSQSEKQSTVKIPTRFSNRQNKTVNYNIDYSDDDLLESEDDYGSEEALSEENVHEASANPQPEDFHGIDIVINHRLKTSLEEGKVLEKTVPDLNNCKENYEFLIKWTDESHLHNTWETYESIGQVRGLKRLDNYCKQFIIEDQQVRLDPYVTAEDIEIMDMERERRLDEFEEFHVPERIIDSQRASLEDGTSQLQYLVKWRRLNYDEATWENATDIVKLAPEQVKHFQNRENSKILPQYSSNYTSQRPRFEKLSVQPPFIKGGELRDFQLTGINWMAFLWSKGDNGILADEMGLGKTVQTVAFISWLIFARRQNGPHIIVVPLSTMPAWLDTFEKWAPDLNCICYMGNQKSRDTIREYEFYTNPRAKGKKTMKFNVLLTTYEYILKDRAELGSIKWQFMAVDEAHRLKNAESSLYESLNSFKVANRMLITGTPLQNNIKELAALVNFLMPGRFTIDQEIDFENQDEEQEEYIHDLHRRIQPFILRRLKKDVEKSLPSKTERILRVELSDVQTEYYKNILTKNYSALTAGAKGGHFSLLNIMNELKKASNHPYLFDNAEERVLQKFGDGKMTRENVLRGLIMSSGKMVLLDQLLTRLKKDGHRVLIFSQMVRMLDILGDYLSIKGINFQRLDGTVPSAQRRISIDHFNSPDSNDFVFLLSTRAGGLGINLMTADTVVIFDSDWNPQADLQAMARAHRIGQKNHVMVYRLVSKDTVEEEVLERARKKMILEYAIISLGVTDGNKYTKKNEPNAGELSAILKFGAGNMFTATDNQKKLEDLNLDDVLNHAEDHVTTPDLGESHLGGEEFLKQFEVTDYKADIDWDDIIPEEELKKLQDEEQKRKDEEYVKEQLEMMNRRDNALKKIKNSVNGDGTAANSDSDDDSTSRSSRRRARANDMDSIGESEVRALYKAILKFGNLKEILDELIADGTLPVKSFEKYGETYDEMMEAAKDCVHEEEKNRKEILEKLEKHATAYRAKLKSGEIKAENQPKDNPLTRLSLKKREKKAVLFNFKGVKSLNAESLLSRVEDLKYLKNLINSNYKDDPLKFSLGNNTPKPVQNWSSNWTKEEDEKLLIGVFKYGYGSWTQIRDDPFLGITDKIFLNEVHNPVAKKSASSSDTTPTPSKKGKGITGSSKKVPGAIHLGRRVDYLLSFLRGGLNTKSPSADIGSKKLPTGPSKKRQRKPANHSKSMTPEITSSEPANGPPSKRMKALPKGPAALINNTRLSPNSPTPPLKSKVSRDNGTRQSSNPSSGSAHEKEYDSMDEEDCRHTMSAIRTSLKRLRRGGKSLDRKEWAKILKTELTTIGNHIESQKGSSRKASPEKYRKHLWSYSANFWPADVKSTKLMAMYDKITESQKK

Chain of Sialic acid-binding Ig-like lectin 9 (Homo sapiens) (Q9Y336 whole entry): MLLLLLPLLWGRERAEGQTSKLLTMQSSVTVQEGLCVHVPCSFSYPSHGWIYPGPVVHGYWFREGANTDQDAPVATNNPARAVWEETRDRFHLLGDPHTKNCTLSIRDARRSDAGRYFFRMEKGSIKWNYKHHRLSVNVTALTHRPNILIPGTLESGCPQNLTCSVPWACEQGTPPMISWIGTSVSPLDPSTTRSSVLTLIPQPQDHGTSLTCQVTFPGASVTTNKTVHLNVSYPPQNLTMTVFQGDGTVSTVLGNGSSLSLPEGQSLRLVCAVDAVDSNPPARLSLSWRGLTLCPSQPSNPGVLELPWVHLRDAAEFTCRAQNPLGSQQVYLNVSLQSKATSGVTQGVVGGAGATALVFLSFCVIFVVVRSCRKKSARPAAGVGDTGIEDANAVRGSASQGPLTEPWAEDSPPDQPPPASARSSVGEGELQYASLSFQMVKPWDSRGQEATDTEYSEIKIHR
Chain of Protein translocase subunit SecA (Escherichia coli (strain K12)) (P10408 whole entry): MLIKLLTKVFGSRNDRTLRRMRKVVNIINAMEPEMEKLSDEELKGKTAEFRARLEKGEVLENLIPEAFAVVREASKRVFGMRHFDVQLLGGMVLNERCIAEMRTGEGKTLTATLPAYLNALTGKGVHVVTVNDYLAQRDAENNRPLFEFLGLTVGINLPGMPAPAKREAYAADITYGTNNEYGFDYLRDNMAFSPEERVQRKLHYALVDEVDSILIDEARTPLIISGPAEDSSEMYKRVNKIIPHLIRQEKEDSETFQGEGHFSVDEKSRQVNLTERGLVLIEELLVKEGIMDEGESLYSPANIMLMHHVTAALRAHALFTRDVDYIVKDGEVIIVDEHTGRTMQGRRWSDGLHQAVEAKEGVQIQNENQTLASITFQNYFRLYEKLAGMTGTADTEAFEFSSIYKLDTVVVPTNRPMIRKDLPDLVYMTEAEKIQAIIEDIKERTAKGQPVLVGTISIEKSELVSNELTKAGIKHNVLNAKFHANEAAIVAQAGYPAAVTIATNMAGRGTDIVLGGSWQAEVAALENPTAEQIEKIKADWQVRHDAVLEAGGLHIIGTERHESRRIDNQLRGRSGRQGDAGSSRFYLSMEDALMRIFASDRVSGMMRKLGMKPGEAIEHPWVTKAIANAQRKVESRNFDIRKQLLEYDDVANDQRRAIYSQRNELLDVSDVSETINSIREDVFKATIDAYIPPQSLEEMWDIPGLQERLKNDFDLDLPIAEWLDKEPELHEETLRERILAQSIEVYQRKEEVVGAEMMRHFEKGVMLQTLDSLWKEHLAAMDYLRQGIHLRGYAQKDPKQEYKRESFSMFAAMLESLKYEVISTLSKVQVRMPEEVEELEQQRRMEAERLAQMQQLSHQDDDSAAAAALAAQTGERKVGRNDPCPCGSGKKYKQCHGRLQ

Structure (SMILES)	Percent Effect [1] [%]	Percent Effect [2] [%]	Percent Effect [3] [%]	Percent Effect [4] [%]	Percent Effect (Trypanosoma cruzi) [%]	Percent Effect [5] [%]	Percent Effect [6] [%]	Percent Effect (Homo sapiens) [%]	Percent Effect [7] [%]	Percent Effect [8] [%]	Percent Effect [9] [%]
COc1cccc(CNc2c(C)cnc3c2c(=O)n(C)c(=O)n3C)c1	-2.5	16.4	-3.93	-14.8	2.35	0.909	15.4	21.6	3.23	20	-6.85
CS(=O)(=O)NCC(=O)N1CCCC1c1noc(C2CC2)n1 (configuration not stated)	-3.88	16	-6.02	25.8	4.19	41.1	5.58	0.475	4.92	13.6	-6.99
O=C(C1=CCCC1)N1CCC[C@]2(C[C@@H](OCc3ccncc3)CO2)C1	1.57	10.7	4.23	8.61	-1.93	-19.2	7.69	-6.85	5.21	22.5	-9.61
O=C1CC[C@@H]2[C@@H](CCN2C(=O)c2ccsc2)N1CC1CC1	-4.27	-2.7	6.58	-0.934	4.2	2.23	21.4	-14.4	4.32	7.69	2.18
Cc1cc(C2CCCN2CCCc2nc3ccccc3o2)on1 (configuration not stated)	0.895	5.41	-3.23	0.643	-3.87	21.6	1.62	2.07	4.43	6.17	-3.04
Cc1cnc(CN(C)C2CCN(CCn3cc(C#N)cn3)C2)o1 (configuration not stated)	2.65	16.2	-13.3	-2.11	-7.83	-2	21.4	6.73	3.45	11.1	-2.79
Cc1cccc(CN2C(=O)CO[C@@H]3CN(CCO)C[C@H]32)c1	1.05	10.8	-5.9	-3.44	4.88	26.2	12.1	10.1	6.93	8.54	1.31
CN(C)C(=O)N1C[C@@H]2CC[C@H](C1)N(C(=O)CCCn1cncn1)C2	-2.38	2.7	0.473	0.611	1.74	1.43	19	-5.66	8.99	21.9	-3.6
CC(C)NC(=O)c1nnn(-c2cccc(C(F)(F)F)c2)c1N	-2.18	-4.17	-2.65	-0.424	6.51	-4.86	4.04	11.5	0	0	-1.24
CCn1nccc1CNC(=O)C1CCCC1	0.221	10.4	2.62	4.33	-7.38	1.38	9.65	-1.06	5.38	16.1	-0.569
Cc1cc(C)n(CC2CN(CC(=O)Nc3c(C)n[nH]c3C)CCO2)n1 (configuration not stated)	-3.28	15.6	2.77	0.0825	-8.61	0	10.5	24.1	6.8	12.2	-3.32
Cc1cc(CN2CCCC(C)(CO)C2)ccc1F (configuration not stated)	0.156	5.41	-7.31	1.4	2.05	12.2	0.0858	5.91	-1.07	3.7	-7.89
Cc1ccc(C(C)NC(=O)Nc2ccccc2CN2CCOCC2)o1 (configuration not stated)	-5.3	5.41	-1.54	9.05	-2.64	-5.21	9.19	-2.32	7.53	8.64	-0.483
Cc1nn(C)c2cn(C(C)C(=O)NCc3cccnc3)nc12 (configuration not stated)	-2.07	14.7	-8.7	5.87	1.77	-6.16	17.9	20.4	-4.23	10.3	-9.99
Cc1nn(C)c(C)c1C1COCCN1C(=O)Cc1cccc(F)c1 (configuration not stated)	-0.171	13.7	-6.33	3.58	-3.13	-1.82	17.6	33.3	1.07	5	-4.69
CCCC(=O)N1CC[C@@H]2[C@H](CC1)N(Cc1cccnc1)CCS2(=O)=O	-8.11	5.41	3.63	-1.04	-0.586	2.5	6.85	0.118	8.91	8.54	-3.88
Nc1nccc(NCc2cc3n(n2)CCCN(C(=O)C2CCC2)C3)n1	-4.85	8.22	2.89	2.05	-0.794	-3.59	14.5	9.88	4.17	11.1	-0.468
O=C1CCC2(CCCN(C(=O)c3cscn3)C2)CN1CCc1c[nH]cn1 (configuration not stated)	-3.15	7.79	-3.24	13.5	6.98	-9.65	15.1	-31.6	5.38	13.6	-5.62
O=C(c1cn(-c2cc(N3CCSCC3)ncn2)cn1)N1CCSCC1	-2.69	8.22	-3.54	-3.87	6.27	-1.82	24	-3.38	7.53	15	-3.99
CC(O)CC(C)(C)CNC(=O)NCc1cccc(-n2ccnc2)c1 (configuration not stated)	-3.71	0	-1.99	-7.44	-2.83	-2.23	-2.83	18.3	-1.07	-1.24	4.12
Cc1cc(C)n(CC(=O)N(C)Cc2csc(-c3cccs3)n2)c(=O)n1	0.251	0	-4.15	2.64	1.66	7.29	19.5	17.8	6.01	18.5	-6.32
CCC(C)NC(=O)c1ccccc1-n1cnnn1 (configuration not stated)	-6.55	5.33	0.166	2.83	-0.292	5.21	12.2	3.8	9.29	16.1	-6.11
